Shown are actives, neighbours in structure and some others; about 3.3% of the full set was active somewhere.
Sm TGR block – blocks Schistosoma mansoni thioredoxin glutathione reductase; purified TGR, DTNB reduction, TNB absorbance 405 nm; Potency, µM (titrated, usually from 114 µM), inactives show at the highest dose activity change, negative = inhibition, most hits filed as inhibitors; actives 3% (n = 360,000); AID 485364; note: nearly all actives have a fitted effect of over 60% in size
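TGR 20 nM + NADPH 100 uM (dispensed conc.), cpd preinc 15 min RT; start with NADPH (500 uM addition) then DTNB (15 mM addition). Kinetic TNB absorbance, 405 nm filter. Four-parameter Hill fit across titration.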
AmpC inh detg – blocks E. coli AmpC beta-lactamase in detergent assay; P00811; AmpC hydrolysis of nitrocefin, absorbance 480 nm, 0.01% Triton; Potency, µM (highest dose often 114 µM), without a hit: at the top dose activity change, negative = inhibition, actives largely listed as inhibitors; actives 0.041% (n = 370,000);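 note: 0% = no-compound wells and -100% = no-enzyme wells; nearly all actives have a fitted effect of over 25% in size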
Target sequence (P00811 whole entry, looked up): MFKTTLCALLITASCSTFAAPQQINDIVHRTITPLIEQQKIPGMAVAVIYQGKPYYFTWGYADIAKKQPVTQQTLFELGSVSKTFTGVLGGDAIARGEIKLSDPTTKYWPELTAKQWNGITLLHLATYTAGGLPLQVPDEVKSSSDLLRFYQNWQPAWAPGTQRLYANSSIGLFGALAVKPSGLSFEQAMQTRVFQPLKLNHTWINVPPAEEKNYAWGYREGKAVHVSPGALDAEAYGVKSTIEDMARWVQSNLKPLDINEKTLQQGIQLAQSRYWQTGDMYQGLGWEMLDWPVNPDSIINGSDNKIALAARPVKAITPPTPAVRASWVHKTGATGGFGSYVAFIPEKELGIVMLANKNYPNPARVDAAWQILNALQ
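20 mM phosphate pH 7.0 + 0.01% (detergent screen) or 0.0001% Triton X-100; 5.3 nM AmpC reagent; cpd preinc 15 min RT; nitrocefin (800 uM stock) to start; A480 q20 s × 4 min; Activity was normalised to no-enzyme and no-compound control wells.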
AmpC no deterg – inhibitors of E. coli AmpC beta-lactamase without detergent; P00811; AmpC nitrocefin hydrolysis, absorbance 480 nm, 0.0001% Triton; Potency, µM (top dose mostly 57.1 µM), without a hit: at the top dose activity change, negative = inhibition, hits mostly inhibitors; actives 0.52% (n = 330,000);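 note: plate controls were no compound for no effect and no enzyme for full effect; nearly all actives have a fitted effect of over 20% in size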
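20 mM phosphate pH 7.0 + 0.01% (detergent screen) or 0.0001% Triton X-100; 5.3 nM AmpC reagent; cpd preinc 15 min RT; nitrocefin (800 uM stock) to start; A480 q20 s × 4 min; Activity was normalised to no-enzyme and no-compound control wells.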
Numbers without * were called inactive; ? = inconclusive; / = no result shown; ! = not confirmed by another sample; [ ] = dose if it differs, or a comment. Calls come from the whole dose curve; as a rule, active = well fitted curve in the direction sought with a large enough effect; inconclusive = small, poorly fitted or top-dose-only effect, or another doubt; inactive = no such curve, though single readings can be large; an effect the other way counts as inactive or inconclusive. Unless noted, % is set by controls: 0 for no effect and ±100 for the full control effect; potency is the fitted concentration of half-maximal effect.

SMILES	Sm TGR block	AmpC inh detg	AmpC no deterg
COc1ccc(-c2nc(CS(=O)CC(=O)NC3CCCC3)c(C)o2)cc1 (configuration not stated)	?	-12%	0%
CC(C)[C@@H](CO)NS(=O)(=O)c1ccc(Br)cc1F	/	/	-8%
Cc1ccc(C(=O)CC(C(=O)O)n2cncn2)cc1 (configuration not stated)	-20%	-19%	-47%
Cc1cc(C)c2cc(CN(Cc3ccco3)C(=S)NCC3CCCO3)c(=O)[nH]c2c1 (configuration not stated)	25µM*	-8%	60%
COCCNC(=O)c1cc2oc3ccccc3c2n1C	3%	-1%	-17%
CCOC(=O)c1ccc(NC(=O)c2cn(-c3ccccc3)nc2-c2ccc(OC)c(OC)c2)cc1	4%	13%	/
CCCCC/C=C\C/C=C\C/C=C\CCCCC(=O)O	28µM*	?	147%
CCOC(=O)C1CCN(c2cc(=O)n(-c3ccc(OC)cc3)c(=O)[nH]2)CC1	-1%	?	3.5µM*
NS(=O)(=O)c1ccc(NC(=S)NC(=O)/C=C/c2ccco2)cc1	40µM*	-9%	-38%
O=C(CSc1nc(=O)n2ccccc2n1)NCCc1ccccc1	-20%	?	-9%
O=C(CCSCc1ccccc1Cl)NCc1cccs1	-3%	?	-23%
C/C(=N\NC(N)=S)c1cc(-c2ccccc2)c(-c2ccccc2)s1	4%	?	?
O=C(/C=C/c1ccco1)N1CCN(S(=O)(=O)c2cccc([N+](=O)[O-])c2)CC1	/	/	7%
COc1ccc(S(=O)(=O)N(CC(=O)NCCc2ccccc2)c2ccc(Cl)cc2)cc1	-8%	-15%	/
CCOC(=O)C(NC(C)=O)(Nc1ccc(S(=O)(=O)Nc2cc(C)on2)cc1)C(F)(F)F (configuration not stated)	-9%	-2%	-19%
COc1ccc(CN2CCNC(=O)C2CC(=O)NCCCn2cccn2)cc1C (configuration not stated)	-12%	-6%	51%
CC(=O)Oc1ccc(N2C(=O)C3C4C=CC(C5CC45)C3C2=O)cc1[N+](=O)[O-] (configuration not stated)	10µM*	-11%	-22%
CC1C(=O)N2CCCc3cc(NC(=O)C(=O)NCCCc4ccccc4)cc1c32 (configuration not stated)	-1%	-12%	24%
COCCn1c(CN2CCN(c3cccc(Cl)c3)CC2)nc2c1c(=O)n(C)c(=O)n2C	0%	?	156%
O=C(Cc1ccc(S(=O)(=O)N2CCCC2)s1)Nc1nc2c(s1)CCCC2	-23%	?	14µM*
Nc1ccc(O)c2c1C(=O)c1ccccc1C2=O	-6%	0%	-12%
Cc1ccc(CNC(=O)CCS(=O)(=O)c2cc3c(cc2Cl)NC(=O)CO3)o1	-2%	-9%	-14%
CSc1ccc(C2c3c(oc4cc(C)cc(C)c4c3=O)C(=O)N2CCO)cc1 (configuration not stated)	0%	5%	/
O=C(N/N=C/c1ccco1)c1cccc(N2CCCC2=O)c1	-20%	-3%	-19%
COc1cccc(C(=O)c2cn(CC(=O)NCCc3ccccc3)c3nc(C)ccc3c2=O)c1	-13%	3%	/
SMILES	Sm TGR block	AmpC inh detg	AmpC no deterg
Nc1sc2c(c1C(=O)c1ccccc1)CCCC2	?	-13%	-40%
Cc1onc(-c2ccccc2Cl)c1C(=O)Nc1ccc(CN2CCCC2)cc1	79µM*	?	-21%
Cc1ccc(N=Cc2cccc(O)c2O)c(C)c1	-1%	0%	-51%
Cc1ccc(C(=O)NCC(c2ccc3c(c2)OCO3)N2CCOCC2)cc1 (configuration not stated)	7%	3%	/
CNc1c(NS(=O)(=O)c2cc(NC(C)=O)ccc2C)c(=O)oc2ccccc12	-3%	?	-14%
O=C(c1ccco1)N1CCN(c2ncnc3c2[nH]c2ccc(Cl)cc23)CC1	50µM*	-15%	-29%
CCOC(=O)N1C(=O)[C@@](c2ccc(Cl)cc2)(C(C)C)N1C(=O)OCC	11µM*	-1%	43%
CCN1CCN(C(c2ccc(OC)cc2)c2c(O)cc(C)n(CCOC)c2=O)CC1 (configuration not stated)	10µM*	2%	/
CC(C)c1nnc(NC(=O)CCS(=O)(=O)c2nc(-c3cccs3)cc(C(F)(F)F)n2)s1	20µM*	-4%	25%
O=C1NC(=S)S/C1=C\C=C\c1ccc([N+](=O)[O-])o1	2.2µM*	-8%	11µM*
COc1ccc(C)cc1NC(=O)c1nn(C)cc1Br	0%	-4%	-1%
CC(C)C[C@H](NC(=O)N1CCn2c1nc1ccccc12)C(=O)NCC1CCCO1 (some centres not stated)	1%	-2%	69%
O=[N+]([O-])c1ccc(/C=N/NS(=O)(=O)c2ccc(Cl)cc2)o1	13µM*	-3%	-9%
O=C(NNC(=O)c1ccc(=O)[nH]c1)c1ccc(NS(=O)(=O)c2cccs2)cc1	-11%	-22%	-5%
Cc1c(Cl)cccc1NC(=S)NCCN1CCOCC1	0%	?	-20%
Cc1ccc(-c2ccc(/C=C3\SC(N4CCOCC4)=NC3=O)o2)cc1	?	-3%	129%
CN(CC(=O)Nc1ccccc1Cl)C(=O)COC(=O)c1nc(Cl)c(Cl)c(Cl)c1Cl	18µM*	5%	84%
Cc1nc(COC(=O)c2cc(O)c3ccccc3c2O)cs1	18µM*	-10%	-33%
CC(=O)c1ccc(NS(=O)(=O)c2ccccc2)cc1	2%	0%	-8%
C=C1C(=O)O[C@H]2C[C@@H](C)[C@@H]3C=CC(=O)[C@@]3(C)C[C@H]12	35µM*	-1%	32%
CCN(CC)C(=O)C(=O)c1cn(CC(=O)N2CCc3ccccc3C2)c2ccccc12	45µM*	1%	137%
NC(=O)c1sc2nc3c(c(-c4ccco4)c2c1N)CCCC3	-22%	?	-15%
Cc1ccc(/C=C/C(=O)NCCc2c[nH]c3ccccc23)o1	14µM*	-6%	-15%
CCOc1ccc(NC(=S)Nc2ccc(Br)cc2Cl)cc1	-27%	?	-15%[2.29 µM]
Cc1ccccc1NC(=O)CC1NCCNC1=O (configuration not stated)	3%	8%	/
SMILES	Sm TGR block	AmpC inh detg	AmpC no deterg
CCC1=[N+](CC(=O)c2ccc(Br)cc2)CCn2c(C)ccc21	18µM*	5%	28%
c1ccc(N/N=C(\Cc2nc3ccccc3[nH]2)c2ccccc2)cc1	-2%	-7%	-31%
CC1CN(S(=O)(=O)c2cccc(C(=O)N(Cc3nnc(-c4ccccc4Cl)o3)C3CC3)c2)CC(C)O1 (configuration not stated)	-1%	-14%	197%
O=[N+]([O-])c1ccc(N2CCN(S(=O)(=O)c3ccccc3)CC2)cc1	-1%	-5%	?
O=C(NCc1ccccc1Cl)c1ccc2c(c1)N(Cc1ccccc1)C(=O)c1ccccc1S2	1%	10%	/
COc1ccc(N/C=C(\[N+](=O)[O-])S(=O)(=O)c2ccccc2)cc1	?	-6%	-22%

High-throughput results (PubChem)
